Among all 290,000 compounds or so, about 27,000 (9.3%) were called active. Only a selection was taken, and actives are over-represented in it overall. Unmarked numbers belong to inactive results. No stated cut-off is given here; in the data, active means inhibition mostly above about 28% (no sharp cut-off); inactive means mostly below about 43%.
Assay: A qHTS for Small Molecule Inhibitors of Shiga Toxin; on inhibition: 0% is about no effect
Settings: Vero cells, Shiga toxin protein synthesis inhibition reporter; at 38.7 µM, active compounds read high
`Nc1nnc2c(C(F)(F)F)nc3ccccc3n12` gave an inhibition of -8.69%. `Cc1ccc(NC(=S)NC(=O)/C=C/c2ccc(Cl)cc2)cc1` gave an inhibition of 13%. For `O=S(=O)(O)c1nc2ccccc2n1Cc1ccc(Cl)cc1Cl`, the inhibition was -6.41%. In the case of `CC1CC(C)CN(CCCNC(=O)Cn2ncc3c([nH]c4ccccc43)c2=O)C1` (centres undefined), the inhibition is reported as -7.63%. Compound `COc1ccccc1-c1nc(C#N)c(N2CCC(C(N)=O)CC2)o1` has an inhibition of -15%. Work on `CCCCn1c(O)c(C(CC)=NCc2ccco2)c(=O)[nH]c1=O` yielded an inhibition of -7.37%. For `Cc1ccc(C)c(OCc2cc(C(=O)N3CCN(c4cnccn4)CC3)no2)c1`, the inhibition was -3.53%. For `COc1ccc(OC)c(NC(=O)c2cccc(S(=O)(=O)N3CCN(C(C)=O)CC3)c2)c1`, the inhibition was 1.91%. `O=C(CSc1nnc(-c2ccco2)n1Cc1ccccc1)NC(=O)NCc1ccco1` showed an inhibition of 10.4%. In the case of `Cc1ccc(C(=O)CSc2ccccc2C(=O)O)cc1`, the inhibition is reported as 39.6%. With `CCCC(=O)N=c1sc2cccc(F)c2n1C` the inhibition was -7.62%. With `Cc1nnc(NC(=O)/C=C/c2ccco2)s1` the inhibition was 45.9% (active). In the case of `CNC(=O)COC(=O)c1cc(-c2ccc(OC)cc2)nc2ccccc12`, the inhibition is reported as 54.5% (active). Compound `C#CCOc1ccccc1/C=C1/C(=O)ON=C1C` has an inhibition of 3.31%. `Brc1ccc(Nc2c3c(nc4ncnn24)CCC3)cc1` showed an inhibition of -2.6%. With `Cc1cc2c(c(=O)n1Cc1ccccc1)C1O[C@](CCCCN3C(=O)c4ccccc4C3=O)(Cc3ccccc31)O2` the inhibition was “inactive”. Compound `COCC(=O)N1CCCC(C(=O)c2ccc(C(F)(F)F)cc2)C1` (centres undefined) has an inhibition of -8.8%. With `COc1ccc(C2=NS(=O)(=O)N(C)C(C(=O)NC(C)c3ccccc3)=C2)cc1` (centres undefined) the inhibition was 10.4%. In the case of `O=C1N=C(N2CCOCC2)S/C1=C\C=C/c1ccccc1`, the inhibition is reported as 66.1% (active). In the case of `CCC(NC(=O)c1ccccc1NC(=O)c1ccccc1)C(=O)NNC(=O)CSc1nc2ccccc2o1` (centres undefined), the inhibition is reported as 23.3% (active). Work on `O=C(CSc1nc2ccccc2o1)N1c2ccccc2Sc2ccc(Cl)cc21` yielded an inhibition of -8.96%. Compound `O=C(Nc1ccc(C(=O)N2CCCCC2)cc1)c1cccc([N+](=O)[O-])c1` has an inhibition of 27.3%. Compound `Cc1cc(O)cc(O)c1C(=O)Cc1cnn(-c2ccccc2)c1` has an inhibition of 52.3%. In the case of `COc1ccc(-c2cc(=O)c3c(O)cc(O[C@@H]4O[C@H](CO[C@@H]5O[C@@H](C)[C@H](O)[C@@H](O)[C@H]5O)[C@@H](O)[C@H](O)[C@H]4O)cc3o2)cc1O`, the inhibition is reported as -12.1%. For `Cn1c(SCC(=O)c2cccs2)nnc1-c1ccco1`, the inhibition was 58.7% (active). For `COc1ccc(CC(NC(C)=O)C(=O)NC2CCN(C(=O)c3ccc(Cl)cc3)CC2)cc1` (centres undefined), the inhibition was -3.77%. With `CN(C)c1cccc(C(=O)N2CCC(n3nccc3NC(=O)C3CCOC3)CC2)c1` (centres undefined) the inhibition was -1.93%. For `COc1cccc(/C=N/Nc2ncc(C(F)(F)F)cc2Cl)c1O`, the inhibition was -37.7% (active). `COc1ccc(C2CC(c3cccs3)=NN2c2ccc(F)cc2)cc1OC` (centres undefined) showed an inhibition of 26.5%. In the case of `Cc1ccc(SC(=O)COc2ccc(C)c(C)c2)cc1`, the inhibition is reported as -26.3%. For `CCc1ccc(NC(=O)Nc2ccncc2)cc1`, the inhibition was 58.2% (active). In the case of `N=C1C(c2nc3ccccc3[nH]2)=C(O)CN1NC(=O)c1c[nH]c2ccccc12`, the inhibition is reported as -8.44%. `O=C(NCc1cccs1)C1CCN(S(=O)(=O)c2ccc(Cl)cc2)CC1` gave an inhibition of -3.28%. Compound `CC1CCN(c2c(NCc3ccc(C(=O)NCc4ccccc4)cc3)c(=O)c2=O)CC1` has an inhibition of -6.77%. With `COc1ccccc1Oc1ccc(N2CC(C(=O)OCC(=O)c3ccc(F)cc3)CC2=O)cc1` (centres undefined) the inhibition was 7.33%. For `Clc1ccc(N/N=C/c2cccs2)nn1`, the inhibition was 122% (active). With `COc1ccc(NC(=O)c2cccc(NC(=O)c3ccco3)c2)c(OC)c1` the inhibition was 7.82%. With `Cc1ccc(S/C(=N\S(=O)(=O)c2ccc(Cl)cc2)c2ccccc2)cc1` the inhibition was 11.1%. With `Cc1cc(Cl)ccc1OCc1nc(-c2ccncc2)no1` the inhibition was 129% (active). `CCCCC(=O)NCc1ccc(F)cc1` gave an inhibition of 21.3%. In the case of `c1ccc2[nH]c(-c3nc4ccccc4[nH]3)nc2c1`, the inhibition is reported as 107% (active). For `COc1ccc(-c2cc(C(=O)NCCCN3CCOCC3)no2)cc1`, the inhibition was 20%. For `CC1CCN(C(=O)CCNC(=O)c2ccccc2)CC1`, the inhibition was 43.4% (active). Compound `Cc1noc(C)c1-c1ccc2ncnc(NCc3ccc(F)c(F)c3)c2c1` has an inhibition of 10.1%. In the case of `O=C(O)C1CCN(C(=O)OCc2ccccc2)CC1`, the inhibition is reported as 80.9% (active). In the case of `Cc1cc(N2C(=O)C(O)=C(C(=O)c3ccc(C)o3)C2c2ccc(OCc3ccccc3)cc2)no1` (centres undefined), the inhibition is reported as -3.21%. `CCCCc1ccc(NC(=O)NCc2cccnc2)cc1` showed an inhibition of 6.04%. With `O=C(NCCCNC(=O)c1ccccc1Cl)c1cnccn1` the inhibition was -8.38%. With `CCOC(=O)c1c(C)[nH]c(C(=O)NCCN2CCOCC2)c1C` the inhibition was 2.41%. `O=C(NCC(=O)N1CCC2(CC1)NCCc1[nH]cnc12)c1ccc(Br)cc1` gave an inhibition of -10%. In the case of `COCCn1c(SCC(=O)N2CCCCCC2)nc2c(c1=O)SCC2`, the inhibition is reported as -16.9%. For `COc1cc(/C=N/NC(=O)Nc2ccccc2)ccc1OCCOc1ccccc1C`, the inhibition was -4.02%. In the case of `COc1cc2c(cc1OC)C(/C=C/c1ccco1)=NCC2`, the inhibition is reported as -7.71%. Compound `c1ccc(CSc2nnc(-c3ccco3)c(-c3ccco3)n2)cc1` has an inhibition of -7.92%. With `CSCC[C@H](NC(=O)N1CCn2c1nc1ccccc12)C(=O)NC1CCCCC1` the inhibition was 21.5%. `S=c1[nH]nc(-c2cc(-c3ccccc3)n[nH]2)n1/N=C/c1c2ccccc2cc2ccccc12` gave an inhibition of -4.79%. In the case of `COc1ccc(CNC(=O)C(=O)NCC2OCCN2C(=O)c2ccc(OC)cc2)cc1` (centres undefined), the inhibition is reported as -30.4%. With `COc1ccc(C(CCN2CCOCC2)c2c(OC)cc(OC)c3c2OC(=O)CC3c2ccc(OC)cc2)cc1` (centres undefined) the inhibition was -0.588%. For `CC(=O)c1ccc(NC(=S)NC(=O)CC(C)C)cc1`, the inhibition was 26.8% (active). Compound `COc1ccccc1CC(=O)Nc1ccc(F)cc1F` has an inhibition of 1.11%. `O=C(Nc1c2c(nn1-c1ccccc1)CS(=O)(=O)C2)C1CCCC1` gave an inhibition of -3.43%. Compound `CC(C)C(C(=O)NCc1ccco1)N(CC1CCCO1)C(=O)CNS(=O)(=O)c1ccc(F)cc1` (centres undefined) has an inhibition of -0.539%. Compound `COc1ccc(C(C)C)cc1S(=O)(=O)Nc1ncn[nH]1` has an inhibition of -1.36%. Work on `O=C(Nc1ccccc1)c1ccc(NC(=O)c2cccs2)cc1` yielded an inhibition of -21.1%. Compound `Cc1cc(-c2csc(N)n2)c(C)n1-c1ccccc1` has an inhibition of 34.4%. In the case of `O=C(NCc1ccco1)c1sc2cccc(F)c2c1Cl`, the inhibition is reported as 80.8% (active). With `O=C(Nc1ccc(S(=O)(=O)N2CCCCC2)cc1)C1CC(=O)N(c2ccc(F)cc2)C1` (centres undefined) the inhibition was 29.9%. Work on `CS(=O)(=O)N1CCN(CC(=O)NC2CCCC2)CC1` yielded an inhibition of -2.76%. `CCOc1ccc2[nH]c(C(=O)N/N=C/c3cccc(OC)c3OC)cc2c1` showed an inhibition of 14%. `CCOc1ccc(C(=O)Nc2ccc(S(=O)(=O)Nc3cc(C)on3)cc2)cc1` gave an inhibition of -6.4%. `O=C(NCCCO)c1cc2c([nH]c3ccccc32)c(-c2ccc(F)cc2)n1` gave an inhibition of -5.91%. For `O=C(Nc1ccc(NC(=O)c2ccco2)c(Cl)c1)c1cccc([N+](=O)[O-])c1`, the inhibition was 15.6%. For `Cc1ccc(-c2cn3cc(C)ccc3n2)cc1`, the inhibition was -49.3%. In the case of `CCCCOc1ccc(-c2ncc(C(=O)OCC)c(N)n2)cc1`, the inhibition is reported as 21.7%. Compound `O=C(NC(=S)NC1CCS(=O)(=O)C1)c1cccc([N+](=O)[O-])c1` (centres undefined) has an inhibition of -10.3%. In the case of `Cc1cccc(NC(=O)C2CCCN(C(=O)Nc3ccc(F)cc3)C2)c1C` (centres undefined), the inhibition is reported as 1.84%. Work on `CCOc1ccc2nc(Nc3nc4ccc(NC(C)=O)cc4s3)sc2c1` yielded an inhibition of 50.5%. For `CCCCCCN=C(CC)c1c(O)n(CCCC)c(=O)[nH]c1=O`, the inhibition was -8.53%. Work on `CN1/C(=c2/s/c(=C3/C(=O)N(c4ccccc4)NC3=Nc3ccccc3)n(C)c2=O)C(C)(C)c2ccccc21` yielded an inhibition of -12.9%. In the case of `CCc1cc2c(=O)c(-c3ccc(F)cc3)c(C(F)(F)F)oc2cc1OCC(=O)O`, the inhibition is reported as 5.27%. With `O=C(NCCc1ccc(Cl)cc1)c1cccc(N2CCCC2=O)c1` the inhibition was 73.4% (active). Compound `COc1ccc(CCNC(=O)CCCCCNC(=O)N2CCn3c2nc2ccccc23)cc1OC` has an inhibition of 4.93%. `O=C(O)/C=C\C(=O)Nc1ccc(OCc2ccccc2)cc1` showed an inhibition of 43%. Compound `COc1ccc(C(=O)Nc2ccnn2C2CCN(Cc3ccncc3)CC2)cc1` has an inhibition of -4.63%. `COc1ccc(-c2cc3ccc(OCc4nn[nH]n4)cc3oc2=O)cc1` gave an inhibition of 10.3%. In the case of `COc1ccc(NC(=O)c2sccc2SCC#N)cc1`, the inhibition is reported as 52.8% (active). For `O=C(COC(=O)c1ccccn1)Nc1cccc2ccccc12`, the inhibition was -15.8%. With `Cc1c(Cl)c([N+](=O)[O-])nn1CC(=O)NCCCN1CCOCC1` the inhibition was -6.5%. Work on `CCC(C)N1CC(=O)N2Cc3[nH]c4ccccc4c3C[C@H]2C1=O` (some centres undefined) yielded an inhibition of -5.65%. In the case of `COCCNC(=O)c1ccccc1-c1nc(-c2ccccc2Cl)no1`, the inhibition is reported as 79.4% (active). In the case of `CC(C)c1c(C(=O)N/N=C/c2ccc(-c3ccccc3)cc2)nnn1-c1nonc1N`, the inhibition is reported as -5.37%. `O=C(CNC(=O)OCc1ccccc1)NC1CCCCNC1=O` (centres undefined) gave an inhibition of -7.21%. In the case of `O=S(=O)(c1ccc(-c2ccno2)s1)N1CCCCC1`, the inhibition is reported as -11.5%. Compound `Cc1nn(CC(=O)NCCc2ccccc2)c(=O)c2cc3occc3n12` has an inhibition of -3%.
